This passage reports composite z-score and z-score results from PubChem BioAssay.

The subject of test [1] is Plasmodium falciparum Sir2 (PF13_0152, Sir2A). Nature of the test: pfSir2 binders on small-molecule microarrays, primary screen, biochemical, small-molecule microarray, 635 nm fluorescence (AID 1098).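 Further: score merges spot fluorescence intensity with its signal-to-noise ratio.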 As to conditions: small-molecule microarray binding, fluorescence 635 nm; higher = more signal.
A short description of test [2]: small-molecule microarray binders of probe aDKK1, primary screen, biochemical, biotinylated probe, 635/667 nm fluorescence (AID 1099).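 Further: score merges 667nm spot fluorescence with signal to noise across triplicate slides.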 As to conditions: higher = more signal.
Test [3] can be described thus: small-molecule microarray binders of probe aCHRDL2, primary screen, biochemical, biotinylated probe, 635/667 nm fluorescence (AID 1100). To be noted: higher = more signal.
Test [4] is described as follows: splicing luciferase reporter signal modulators, primary screen, spliceosome inhibition project, cell-based, HEK293, splice +/- reporter (AID 1101).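 Further: HEK293 cells carrying a splicing-competent luciferase reporter gene; test concentration not given here.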 To be noted: luminescence, 24 h, higher = more signal, called active from +8 up or from −8 down. Background: In a reporter assay the amount or activity of a reporter protein is the signal.
For test [5], the target named is Fibroblast growth factor 10 (Homo sapiens) (UniProt O15520). Nature of the test: FGF10 binders on small-molecule microarrays, primary screen, biochemical, small-molecule microarray, 635 nm fluorescence (AID 1102). As to conditions: FGF10 binding, fluorescence 635 nm, higher = more signal.
Sequence of Fibroblast growth factor 10 (Homo sapiens) (O15520 whole entry, looked up): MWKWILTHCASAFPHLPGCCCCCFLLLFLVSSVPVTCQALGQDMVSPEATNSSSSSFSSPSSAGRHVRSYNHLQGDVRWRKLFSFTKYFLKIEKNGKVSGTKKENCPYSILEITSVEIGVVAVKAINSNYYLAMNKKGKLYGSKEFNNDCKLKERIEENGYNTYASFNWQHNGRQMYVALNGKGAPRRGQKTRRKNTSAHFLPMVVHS
Test [6] has as its system glycogen synthase kinase-3 (GSK3A per assay name; protocol says GSK3B). Nature of the test: GSK3 binders on small-molecule microarrays, primary screen, biochemical, small-molecule microarray, 635 nm fluorescence, GSK3A (AID 1103). Further: the record names both GSK3A and GSK3B. To be noted: small-molecule microarray binding, fluorescence 635 nm; higher = more signal.
In test [7] the target is Epidermal growth factor receptor (Homo sapiens) (UniProt P00533). The experiment in a line: EGFR binders on small-molecule microarrays, primary screen, biochemical, small-molecule microarray, 635 nm fluorescence (AID 1104).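 Further: score merges 667 nm emission intensity with spot signal to noise over triplicate slides.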 As to conditions: EGFR binding, higher = more signal.
Sequence of Epidermal growth factor receptor (Homo sapiens) (P00533 whole entry, looked up): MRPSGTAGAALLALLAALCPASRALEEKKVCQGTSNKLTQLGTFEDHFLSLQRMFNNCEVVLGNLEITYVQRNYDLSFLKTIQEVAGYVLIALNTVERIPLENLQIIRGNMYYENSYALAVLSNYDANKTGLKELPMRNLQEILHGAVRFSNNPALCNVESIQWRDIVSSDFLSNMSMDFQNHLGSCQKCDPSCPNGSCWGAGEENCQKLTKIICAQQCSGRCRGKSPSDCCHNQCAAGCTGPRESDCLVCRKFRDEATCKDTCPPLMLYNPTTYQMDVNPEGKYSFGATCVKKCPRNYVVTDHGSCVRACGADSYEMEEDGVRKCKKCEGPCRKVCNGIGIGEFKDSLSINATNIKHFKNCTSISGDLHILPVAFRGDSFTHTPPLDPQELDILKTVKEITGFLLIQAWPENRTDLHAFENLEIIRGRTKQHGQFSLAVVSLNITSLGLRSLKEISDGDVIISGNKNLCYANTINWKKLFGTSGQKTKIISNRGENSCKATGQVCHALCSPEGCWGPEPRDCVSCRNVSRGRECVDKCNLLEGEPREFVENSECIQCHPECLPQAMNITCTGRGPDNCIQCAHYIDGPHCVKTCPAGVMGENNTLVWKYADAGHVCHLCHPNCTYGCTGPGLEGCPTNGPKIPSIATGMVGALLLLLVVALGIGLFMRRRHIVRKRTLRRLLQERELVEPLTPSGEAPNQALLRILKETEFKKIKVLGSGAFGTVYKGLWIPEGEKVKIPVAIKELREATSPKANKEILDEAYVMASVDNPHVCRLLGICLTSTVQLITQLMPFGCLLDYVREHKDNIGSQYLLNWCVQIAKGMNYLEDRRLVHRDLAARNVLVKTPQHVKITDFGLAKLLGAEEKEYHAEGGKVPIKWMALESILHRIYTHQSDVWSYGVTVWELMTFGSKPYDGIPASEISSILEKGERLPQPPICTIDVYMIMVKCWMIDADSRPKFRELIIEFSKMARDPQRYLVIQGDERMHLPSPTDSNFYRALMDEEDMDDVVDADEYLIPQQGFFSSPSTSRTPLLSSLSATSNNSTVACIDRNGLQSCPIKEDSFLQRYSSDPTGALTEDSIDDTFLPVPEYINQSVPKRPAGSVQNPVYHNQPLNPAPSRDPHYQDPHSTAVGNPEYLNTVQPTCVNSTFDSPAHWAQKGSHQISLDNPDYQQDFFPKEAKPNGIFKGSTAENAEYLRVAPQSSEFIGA
For test [8], the target named is Follistatin-related protein 3 (Homo sapiens) (UniProt O95633). Nature of the test: FSTL3 binders on small-molecule microarrays, primary screen, biochemical, small-molecule microarray, 635 nm fluorescence (AID 1105).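 Further: score merges emission near 667 nm and signal to noise per printed spot across three slides.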 To be noted: FSTL3 binding, higher = more signal.
Sequence of Follistatin-related protein 3 (Homo sapiens) (O95633 whole entry, looked up): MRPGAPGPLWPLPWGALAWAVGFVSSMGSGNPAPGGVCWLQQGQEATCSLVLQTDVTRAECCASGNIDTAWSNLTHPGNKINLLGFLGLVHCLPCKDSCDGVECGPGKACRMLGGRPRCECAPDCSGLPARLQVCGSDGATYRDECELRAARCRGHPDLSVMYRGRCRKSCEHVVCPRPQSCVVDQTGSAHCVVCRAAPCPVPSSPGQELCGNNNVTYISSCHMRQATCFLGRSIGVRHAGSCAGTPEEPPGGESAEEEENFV
For test [9], the target named is Dickkopf-related protein 1 (Homo sapiens) (UniProt O94907). The experiment in a line: DKK1 binders on small-molecule microarrays, primary screen, biochemical, small-molecule microarray, 635 nm fluorescence scan (AID 1106).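 Further: score merges emission near 667 nm with signal to noise over three replicate slides.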 As to conditions: DKK1 binding, higher = more signal.
Sequence of Dickkopf-related protein 1 (Homo sapiens) (O94907 whole entry, looked up): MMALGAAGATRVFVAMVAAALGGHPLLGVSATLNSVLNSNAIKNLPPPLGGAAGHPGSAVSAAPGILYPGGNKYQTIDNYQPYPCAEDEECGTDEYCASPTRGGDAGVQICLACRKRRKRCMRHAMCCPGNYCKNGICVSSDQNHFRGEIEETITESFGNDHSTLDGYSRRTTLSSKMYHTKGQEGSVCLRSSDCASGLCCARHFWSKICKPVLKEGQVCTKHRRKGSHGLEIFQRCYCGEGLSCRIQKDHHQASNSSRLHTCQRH
The test system of test [10] is Inhibin beta A chain (activin A). The experiment in a line: INHBA (activin A) binders on microarrays, primary screen, biochemical, small-molecule microarray, 635 nm fluorescence scan (AID 1107).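 Further: mouse activin A protein probed at 4.33 µg/mL on printed slides; score merges bound-protein fluorescence near 667 nm with spot signal-to-noise.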 As to conditions: small-molecule microarray binding, higher = more signal.
The test system of test [11] is Human papillomavirus type 1a protein E7 (residues 44-93). Nature of the test: HPV1a E7 fragment binders on microarrays, primary screen, biochemical, small-molecule microarray, residues 44-93, 635 nm fluorescence (AID 1108).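 Further: E7 fragment applied at 1 µg/mL in TBST for 1 h at 4 C; score combines spot fluorescence with its signal to noise ratio.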 As to conditions: small-molecule microarray binding, fluorescence 635 nm; higher = more signal.
Test [12] in a line: modulators of HCV replicon luciferase signal, primary screen, HCV replication inhibitor project, Huh7 cells, luciferase reporter (AID 1109).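 Further: huh7 hepatoma cells harbouring a luciferase neomycin HCV replicon reporter; luciferase luminescence as measure of HCV replicon replication; test concentration not given here.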 To be noted: 48 h, higher = more signal.
In test [13] the target is Left-right determination factor 2 (Homo sapiens) (UniProt O00292). The experiment in a line: LEFTY2 binders on small-molecule microarrays, primary screen, biochemical, small-molecule microarray, 635 nm fluorescence scan (AID 1110). As to conditions: LEFTY2 binding, higher = more signal.
Sequence of Left-right determination factor 2 (Homo sapiens) (O00292 whole entry, looked up): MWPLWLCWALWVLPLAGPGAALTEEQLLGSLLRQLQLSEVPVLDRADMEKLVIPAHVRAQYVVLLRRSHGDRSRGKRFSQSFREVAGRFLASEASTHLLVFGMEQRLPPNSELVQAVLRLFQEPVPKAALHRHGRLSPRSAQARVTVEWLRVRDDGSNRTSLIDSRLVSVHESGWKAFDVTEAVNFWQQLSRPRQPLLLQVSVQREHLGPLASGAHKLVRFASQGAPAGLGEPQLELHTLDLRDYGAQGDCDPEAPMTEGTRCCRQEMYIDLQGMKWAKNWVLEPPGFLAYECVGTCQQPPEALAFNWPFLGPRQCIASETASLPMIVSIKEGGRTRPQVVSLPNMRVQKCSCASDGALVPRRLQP
For test [14], the target named is Calmodulin-1 (Homo sapiens) (UniProt P0DP23). Nature of the test: CALM1 binders on microarrays, EGTA buffer, profiling panel, biochemical, small-molecule microarray, Cy5-labelled CALM1 (AID 1111).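 Further: labelled calmodulin applied in Tris saline Tween buffer holding calcium plus EGTA and DTT.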 As to conditions: Cy5-CALM1 binding fluorescence, higher = more signal.
For test [15] the target is unchanged. Nature of the test: calcium-bound CALM1 binders on microarrays, profiling panel, artefact control for SMM control-protein annotation, biochemical, small-molecule microarray, Cy5-labelled CALM1, plus calcium (AID 1112).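 Further: score merges spot fluorescence with signal to noise from triplicate slides.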 To be noted: Cy5-CALM1 binding fluorescence, higher = more signal.
Test [16] is described as follows: small-molecule microarray binders of probe aWnt5a, primary screen, biochemical, biotinylated probe, 635/667 nm fluorescence (AID 1113).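 Further: score merges 667 nm fluorescence intensity with signal-to-noise per printed feature.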 As to conditions: higher = more signal.
Test [17] can be described thus: small-molecule microarray binders of probe aShh, primary screen, biochemical, biotinylated probe, 635/667 nm fluorescence (AID 1114).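 Further: probe is biotin-labelled aShh protein from a stem cell growth factor screen; measures binding of labelled protein to compounds printed on the slide; score merges feature fluorescence at 667 nm with signal-to-noise.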 To be noted: higher = more signal.
A short description of test [18]: small-molecule microarray binders of probe aNog, primary screen, biochemical, biotinylated probe, 635/667 nm fluorescence (AID 1115).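 Further: probe is biotinylated aNog protein used at 0.15 µg/mL for 1 h at 4 C; z-score combines 667 nm fluorescence of each spot with its signal to noise.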 As to conditions: higher = more signal.
Test [19] concerns the target Torsin-1A-interacting protein 1 (Homo sapiens) (UniProt Q5JTV8). The experiment in a line: LAP1 binders from COS7 cell lysate, primary screen, small-molecule microarray, 635/667 nm fluorescence (AID 1116). To be noted: COS7-hLAP1 lysate binding, 635 nm fluorescence, higher = more signal.
The target of test [20] is Alpha-bungarotoxin (Bungarus multicinctus) (UniProt P60615). The experiment in a line: alpha-bungarotoxin binders on microarray, profiling panel, artefact control for SMM control protein annotation, biochemical, small-molecule microarray, Alexa647 label, 635/667 nm fluorescence (AID 1117). To be noted: alpha-BTX-A647 binding fluorescence, higher = more signal.
Sequence of Alpha-bungarotoxin (Bungarus multicinctus) (P60615 whole entry, looked up): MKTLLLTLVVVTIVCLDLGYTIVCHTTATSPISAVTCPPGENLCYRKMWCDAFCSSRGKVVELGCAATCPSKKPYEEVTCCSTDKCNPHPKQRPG

The source made the active and inactive calls.

Sequence of Torsin-1A-interacting protein 1 (Homo sapiens) (Q5JTV8 whole entry, looked up): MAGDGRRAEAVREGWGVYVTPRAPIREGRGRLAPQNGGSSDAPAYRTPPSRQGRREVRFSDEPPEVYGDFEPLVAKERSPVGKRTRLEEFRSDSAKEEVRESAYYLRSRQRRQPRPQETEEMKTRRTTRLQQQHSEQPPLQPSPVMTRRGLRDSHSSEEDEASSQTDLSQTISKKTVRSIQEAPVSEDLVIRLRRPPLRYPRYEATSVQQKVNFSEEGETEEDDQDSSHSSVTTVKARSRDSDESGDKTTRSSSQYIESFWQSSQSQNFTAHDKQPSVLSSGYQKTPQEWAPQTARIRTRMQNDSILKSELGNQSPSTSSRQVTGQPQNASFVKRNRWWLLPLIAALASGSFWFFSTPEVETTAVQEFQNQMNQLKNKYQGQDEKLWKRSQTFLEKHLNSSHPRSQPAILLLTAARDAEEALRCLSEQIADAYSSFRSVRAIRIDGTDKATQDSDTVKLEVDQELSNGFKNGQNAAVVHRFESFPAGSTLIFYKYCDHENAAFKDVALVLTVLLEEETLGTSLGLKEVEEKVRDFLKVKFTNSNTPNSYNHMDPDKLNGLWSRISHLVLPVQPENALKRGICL

For the molecule `C=CCOC(=O)[C@@H]1[C@H]2C(=O)O[C@H](c3ccccc3)[C@H](c3ccccc3)N2[C@H](c2ccc(OCCOC(=O)[C@@H]3C[C@@H]4C(=O)N[C@@H](CC(C)C)C(=O)N4[C@@H]3c3ccc(O)cc3)cc2)[C@@]12C(=O)Nc1ccc(I)cc12`, the composite z-score was 1.03 in [1]; -0.228 in test [2]; -0.355 in test [3]; 1.37 in [5]; 1.28 in test [6]; 0.817 in test [7]. Besides, the composite z-score in [8] was found to be 1.42; in [9], 1.14; in test [10], 0.79; in test [11], 1.39; in [13], 1.26; in test [14], 0.751. For the same molecule, the composite z-score in test [15] was 0.289; in [16], -0.263; in test [17], -0.0793; in test [18], 1.12; in test [19] it was -0.107; in test [20], 1.44. Moreover, the z-score is -0.771 (inactive) in [4] and -0.432 in test [12].
`C=CC[C@@]1(C(=O)NCCCOC)N=C(c2ccc(OCCCO)cc2)O[C@@H]1c1ccccc1CN=[N+]=[N-]`: the composite z-score in test [1] turned out to be 1.5; in test [2], 0.739; in [3], 0.772; in test [5], 1.38; in test [6], 1.31; in test [7] it was 0.0652. In addition, the composite z-score in [8] was 1.2; in [9] it was -0.0117; in test [10] it was 1.14; in test [11], 1.42; in [13] it was 0.266; in test [14] it was 1.66. In addition, the composite z-score is 0.414 in test [15]; 0.0391 in test [16]; -0.13 in test [17]; 0.396 in test [18]; 0.957 in test [19]; 1.19 in test [20]. Further, the z-score is -0.226 (inactive) in test [4] and -2.12 in test [12].
On to `O=C(c1ccccc1)N1Cc2ccccc2C[C@@]2(N=C(c3ccc(OCCCO)cc3)O[C@H]2c2ccccc2)C1=O`, for which the composite z-score in test [1] was 1.26; in [2], -0.114; in test [3], -0.0152; in [5] it was 1.38; in test [6], 1.3; in test [7], 0.699. The composite z-score in [8] is 0.963; in [9], 0.777; in [10] it was -0.395; in test [11], 1.38; in test [13], 0.821; in test [14], 2.64. Besides, the composite z-score is -0.249 in test [15]; -0.0515 in test [16]; 0.0483 in test [17]; -0.432 in test [18]; 2.39 in test [19]; 1.01 in [20]. Besides, the z-score in test [4] is -0.847 (inactive); in test [12], -2.91.
With `C=C(CCCC)C(=O)CC[C@@H](OC(C)=O)c1ccc(OCCO)cc1`, the composite z-score in [1] was 0.476; in test [2], -0.276; in [3], -0.169; in test [5] it was 1.48; in test [6], -0.198; in [7] it was -0.678. Further, the composite z-score in [8] is 0.824; in test [9], 0.268; in [10] it was 0.204; in [11], 0.159; in test [13], 0.125; in [14], -0.537. The composite z-score was -1.29 in test [15]; -0.1 in test [16]; -0.0035 in [17]; -0.113 in [18]; 3.18 in test [19]; -0.127 in [20]. The z-score in test [4] was 3.03 (inactive); in test [12] it was -1.98.
In the case of `C=CCNC(=O)[C@H]1[C@@H]2C(=O)O[C@@H](c3ccccc3)[C@@H](c3ccccc3)N2[C@@H](c2ccc(O)cc2)[C@]12C(=O)Nc1ccc(C#CCC(C(=O)OC)C(=O)OC)cc12`, the composite z-score in [1] is -0.147; in test [2] it was 0.199; in test [3], 0.599; in test [5], 0.727; in test [6], 1.04; in test [7], -0.195. For the same molecule, the composite z-score was 0.339 in test [8]; 0.415 in test [9]; 1.08 in test [10]; -0.952 in test [11]; -0.243 in test [13]; -0.416 in [14]. For the same molecule, the composite z-score in test [15] is -0.401; in test [16] it was -0.0495; in test [17], 0.171; in test [18], -0.302; in [19], 0.49; in test [20], 0.0559. Besides, the figures for the z-score in test [4] and in test [12] were -0.0204 (inactive) and -0.174, respectively.
Regarding `CCCCN1CC=CC23O[C@@H]4C=CCCOC(=O)C4[C@H]2C(=O)N(CCO)[C@@H]3C1=O` (stereo not given in full), the composite z-score in test [1] is -1.33; in test [2] it was -0.364; in [3] it was 0.297; in test [5] it was 0.107; in [6] it was -0.248; in test [7] it was -1.19. Also, the composite z-score in test [8] is -0.838; in test [9], -0.587; in [10], 0.0542; in test [11], -0.548; in test [13], -1.02; in [14], -0.555. Besides, the composite z-score was -0.436 in [15]; -0.298 in test [16]; 0.149 in [17]; -0.249 in [18]; -0.997 in [19]; -0.363 in [20]. Further, the z-score was 0.244 (inactive) in [4] and -0.161 in test [12].
